Sfp PPTase inh = qHTS Assay for Inhibitors of Bacillus subtilis Sfp phosphopantetheinyl transferase (PPTase) | Biochemical Sfp PPTase activity, qHTS | Potency, µM, for inactives: largest response in the series, negative = inhibition, most hits filed as inhibitors | hit rate 3.5% among 310,000 | AID 1490, 2009; active = well fitted curve in the direction sought with a large enough effect; inconclusive = small, poorly fitted or top-dose-only effect, or another doubt; inactive = no such curve, though single readings can be large; an effect the other way counts as inactive or inconclusive;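 also: the enzyme is Sfp with the accession as filed and its product quenches rhodamine fluorescence; potency is read from the fitted curve at half-maximal effect; 0% = enzyme reaction without inhibitor and -100% = no enzyme wells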
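Step 1, compound plus 15 nM Sfp-PPTase, 15 min, room temperature. Step 2, add rhodamine-CoA (5 uM) and BHQ-2-YbbR (12.5 uM). Step 3, read 525/598 nm fluorescence at 0 and 30 min.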
FBPA coupling cs = qHTS Assay for Inhibitors of Fructose-1,6-bisphosphate Aldolase from Giardia Lamblia: Coupling assay counterscreen | coupling enzyme system counterscreen, AmpLite Red fluorescence | activity change, negative = inhibition, % at 58.2 µM, hits read low | hit rate 0.67% among 290,000 | AID 2472, 2010; in the data active = activity change below about -30%
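Coupling enzymes only (glyceraldehyde-3-phosphate) + compound, at 57.5 uM final, 10 min RT; add substrate/coupling/AmpLite Red mix, 20 min RT; fluorescence ex 525/em 598 nm. Actives flag coupling-system interference.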
RGS12 GoLoco inh = qHTS Assay for Inhibitors of RGS12 GoLoco Motif Activity (Red Fluorophore); Guanine nucleotide-binding protein G(i) subunit alpha-1 (Homo sapiens), P63096; Gai1:RGS12 GoLoco peptide FP, rhodamine, 10 min; Potency, µM (series often up to 61.6 µM), for the others: top-dose activity, negative = inhibition, most hits filed as inhibitors; hit rate 0.44% among 230,000; active = well fitted inhibition curve with a large enough effect, not every such curve was filed as active; inactive = no such curve, though single readings can be large or run the other way; also: potency is read from the fitted curve at half-maximal effect; nearly all actives have a fitted effect of over 30% in size
Target sequence (P63096 whole entry, looked up): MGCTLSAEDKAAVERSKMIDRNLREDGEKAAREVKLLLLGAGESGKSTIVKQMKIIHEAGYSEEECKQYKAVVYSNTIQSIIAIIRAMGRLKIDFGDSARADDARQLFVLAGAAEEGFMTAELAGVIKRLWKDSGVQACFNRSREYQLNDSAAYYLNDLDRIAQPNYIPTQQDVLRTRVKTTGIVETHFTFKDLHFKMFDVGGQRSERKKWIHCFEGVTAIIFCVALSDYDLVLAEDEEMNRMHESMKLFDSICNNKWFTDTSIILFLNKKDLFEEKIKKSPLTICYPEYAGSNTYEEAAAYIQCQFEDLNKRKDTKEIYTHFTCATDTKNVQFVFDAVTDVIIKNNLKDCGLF
JMJD2E inh = qHTS Assay for Inhibitors of Human Jumonji Domain Containing 2E (JMJD2E). Lysine-specific demethylase 4E (Homo sapiens), B2RXH2. JMJD2E catalytic domain, FDH-coupled NADH fluorescence (FDH is formaldehyde dehydrogenase). Potency, µM (top dose mostly 57.1 µM), for inactives: at the highest dose activity change, negative = inhibition, usual class: inhibitors. hit rate 1.6% among 230,000;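 also: potency is read from the fitted curve at half-maximal effect; 0% = wells with enzyme and -100% = buffer wells without enzyme; nearly all actives have a fitted effect of over 50% in size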
Target sequence (B2RXH2 1-337 limits assumed): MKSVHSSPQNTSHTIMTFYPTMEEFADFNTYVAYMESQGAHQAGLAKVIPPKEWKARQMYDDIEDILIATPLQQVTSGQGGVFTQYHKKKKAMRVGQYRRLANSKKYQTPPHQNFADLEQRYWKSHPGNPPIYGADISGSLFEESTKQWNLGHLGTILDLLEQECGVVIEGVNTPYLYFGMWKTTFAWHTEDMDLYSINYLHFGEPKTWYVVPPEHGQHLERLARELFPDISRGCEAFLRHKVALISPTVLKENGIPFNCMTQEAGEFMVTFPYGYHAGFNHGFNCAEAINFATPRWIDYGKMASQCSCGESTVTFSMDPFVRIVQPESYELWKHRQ
ALDH1A1 block = qHTS Assay for Inhibitors of Aldehyde Dehydrogenase 1 (ALDH1A1). AID 1030, 2008. Purified ALDH1A1, NADH fluorescence, propionaldehyde substrate. Potency, µM (titrated, usually from 75.3 µM), without a hit: at the highest dose activity, negative = inhibition, usual class: inhibitors. Aldehyde dehydrogenase 1A1 (Homo sapiens), P00352. hit rate 7.3% among 220,000;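 also: potency is read from the fitted curve at half-maximal effect; plate controls were no enzyme wells and a reference inhibitor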
NPSR antag = qHTS Assay for Antagonists of the Neuropeptide S Receptor: cAMP Signal Transduction; CHO-NPSR cells, cAMP TR-FRET, antagonist mode; AID 1461, 2008; Q6W5P4; Potency, µM (highest dose often 38.3 µM), for inactives: top-dose activity change, negative = inhibition, most hits filed as inhibitors; hit rate 1% among 220,000; active = well fitted curve in the direction sought with a large enough effect; inconclusive = small, poorly fitted or top-dose-only effect, or another doubt; inactive = no such curve, though single readings can be large; an effect the other way counts as inactive or inconclusive; also: potency is read from the fitted curve at half-maximal effect; nearly all actives have a fitted effect of over 50% in size
* hit, by the source's call; ! = repeats disagree; [ ] = dose if it differs, or a comment. Only some compounds are listed: those with a hit (about 8.5% of all), similar ones and a draw of the others. Unless noted, calls follow the shape of the dose curve; as a rule, active = well fitted inhibition curve with a large enough effect (not every such curve was filed as active); inconclusive = small, poorly fitted or top-dose-only effect, or another doubt; inactive = no such curve, though single readings can be large or run the other way. Unless noted, % is scaled to controls: 0 for no effect and ±100 for the full control effect.

Results for Cc1nn(CC(=O)NCCCN2CC(C)CC(C)C2)c(=O)c2cccn12 (stereo not given) ?
Sfp PPTase inh: 1.4%

What do the screens show for `COc1cccc(/C=N/Nc2ccc(S(=O)(=O)O)cc2)c1O`?
Sfp PPTase inh: inconclusive; FBPA coupling cs: 0.0; RGS12 GoLoco inh: 2.3%; JMJD2E inh: inconclusive; ALDH1A1 block: 10µM*; NPSR antag: -3.7%[46.1 µM]

What do the screens show for `CCCCNC(=O)COC(=O)c1c2c(nc3ccccc13)/C(=C/c1cccs1)CC2`?
Sfp PPTase inh: inconclusive; FBPA coupling cs: -6.6; RGS12 GoLoco inh: 4.6%; JMJD2E inh: 4.7%; ALDH1A1 block: inconclusive; NPSR antag: -49.5%

Results for COc1ccccc1CNc1cc(-c2ccoc2)ncn1 ?
Sfp PPTase inh: 28.2µM*; FBPA coupling cs: -3.5; RGS12 GoLoco inh: 20.0%; ALDH1A1 block: inconclusive

What do the screens show for `CCOc1ccc(NC(=S)N/N=C(\C)Cc2ccc(OC)cc2)cc1`?
Sfp PPTase inh: 9.5%; FBPA coupling cs: 4.0; RGS12 GoLoco inh: -8.8%; JMJD2E inh: -5.7%; ALDH1A1 block: -3.3%; NPSR antag: 10.6%

Results for Cc1[nH]c2ccccc2c1C(=O)C(=O)N1CCN(C(=O)c2ccco2)CC1 ?
Sfp PPTase inh: 16.7%; FBPA coupling cs: 1.7; RGS12 GoLoco inh: -4.9%; JMJD2E inh: inconclusive; ALDH1A1 block: 6.31µM*; NPSR antag: 9.2%

Results for Cc1cccc(N(CC(=O)NCc2ccccc2)C(=O)Cn2nnc(-c3ccc(C)o3)n2)c1 ?
Sfp PPTase inh: 21.7%; FBPA coupling cs: 0.8; RGS12 GoLoco inh: -6.2%; JMJD2E inh: 4.3%; ALDH1A1 block: -2.8%; NPSR antag: -1.7%[46.1 µM]

Results for c1ccc2c3c([nH]c2c1)[C@@H]1[C@H]2CC[C@H]([C@H]4CCCN[C@H]42)N1CC3 ?
Sfp PPTase inh: 8.3%; FBPA coupling cs: -2.7; RGS12 GoLoco inh: -0.3%[21.6 µM]; JMJD2E inh: inconclusive; ALDH1A1 block: -7.6%[20.9 µM]

Results for Cc1cc(C)c2cc(CN(CC3CCCO3)C(=S)NCc3ccco3)c(=O)[nH]c2c1 (stereo not given) ?
Sfp PPTase inh: -11.0%; FBPA coupling cs: 0.0; RGS12 GoLoco inh: 12.3%; JMJD2E inh: -16.7%; ALDH1A1 block: 15.8µM*; NPSR antag: 27.8%

Results for O=S(=O)(c1ccc(S(=O)(=O)N2CCCC2)cc1)N1CCCCC1 ?
Sfp PPTase inh: 2.1%; FBPA coupling cs: -2.6

How did COc1ccc(C2CC(=O)C3=C(C2)Nc2ccccc2N(C(C)=O)C3c2ccco2)cc1 (stereo not given) do in these assays?
Sfp PPTase inh: 0.7%; FBPA coupling cs: -1.5; RGS12 GoLoco inh: -1.6%; JMJD2E inh: -11.5%; ALDH1A1 block: inconclusive; NPSR antag: -20.3%[46.1 µM]

How did CC(=O)N1CCc2cc(S(=O)(=O)CCC(=O)N3CCN(c4ccccn4)CC3)ccc21 do in these assays?
Sfp PPTase inh: 10.3%; FBPA coupling cs: 4.4; RGS12 GoLoco inh: -5.3%; JMJD2E inh: 6.0%; ALDH1A1 block: inconclusive; NPSR antag: 0.6%[46.1 µM]

What do the screens show for `COC(=O)c1cc2oc(C)cc2n1CC(=O)N(C)c1ccccc1`?
Sfp PPTase inh: inconclusive; FBPA coupling cs: 2.1; RGS12 GoLoco inh: -6.5%; JMJD2E inh: -3.6%; ALDH1A1 block: -10.1%; NPSR antag: inconclusive

What do the screens show for `CC(C)C(C)NC(=O)COC(=O)/C=C/c1ccc(S(=O)(=O)N2CCc3ccccc32)cc1` (stereo not given)?
Sfp PPTase inh: 6.2%; FBPA coupling cs: 0.0; RGS12 GoLoco inh: -5.5%; JMJD2E inh: -5.6%; ALDH1A1 block: inconclusive; NPSR antag: -42.6%

What do the screens show for `C/C(=N\NC(=S)NCc1ccccc1)c1ccco1`?
Sfp PPTase inh: -12.1%; FBPA coupling cs: 0.1; RGS12 GoLoco inh: 3.8%; JMJD2E inh: -15.7%; ALDH1A1 block: 31.6µM*; NPSR antag: -28.5%

Results for Cc1ccc([N+](=O)[O-])c(OCCN2CCCCCC2)c1 ?
Sfp PPTase inh: inconclusive; FBPA coupling cs: -7.0; RGS12 GoLoco inh: -14.7%; JMJD2E inh: -8.5%; ALDH1A1 block: 15µM*; NPSR antag: 9.8%

Results for COc1ccc(-n2nc(C(=O)NCC(=O)Nc3cccc(Cl)c3)c3ccccc3c2=O)cc1 ?
Sfp PPTase inh: -1.3%; FBPA coupling cs: 0.5

Results for COc1ccc(C2NC(=S)NC(C)=C2C(=O)Nc2ccccn2)cc1 (stereo not given) ?
Sfp PPTase inh: 22.6%; FBPA coupling cs: 4.5; RGS12 GoLoco inh: 12.4%; JMJD2E inh: -2.3%; ALDH1A1 block: 14.1µM*; NPSR antag: 1.1%

How did N[C@@H](Cc1ccc(O)c(I)c1)C(=O)O do in these assays?
Sfp PPTase inh: -6.4%; FBPA coupling cs: 5.0; RGS12 GoLoco inh: 3.4%; JMJD2E inh: 5.0%; ALDH1A1 block: 10.2%; NPSR antag: -2.9%

What do the screens show for `COc1ccc2[nH]c(=O)c(CN(C)C(=O)c3cccs3)cc2c1`?
Sfp PPTase inh: -2.1%; FBPA coupling cs: -1.8; RGS12 GoLoco inh: 4.8%; JMJD2E inh: inconclusive; NPSR antag: 26.2%

What do the screens show for `Cc1cc2c(nn1)CCc1c-2no[n+]1[O-]`?
Sfp PPTase inh: 13.9%; FBPA coupling cs: 0.8; RGS12 GoLoco inh: -2.5%; JMJD2E inh: 3.4%; NPSR antag: 11.7%

How did Cc1ccc(N2N=C(c3ccc(F)cc3)CC2c2ccco2)cc1 (stereo not given) do in these assays?
Sfp PPTase inh: inconclusive; FBPA coupling cs: -7.3; RGS12 GoLoco inh: 7.0%; JMJD2E inh: inconclusive; ALDH1A1 block: inconclusive; NPSR antag: inconclusive

Results for O=c1c2c([N+](=O)[O-])cc([N+](=O)[O-])cc2nc2ccccn12 ?
Sfp PPTase inh: -9.3%; FBPA coupling cs: 0.3

Results for COCCCn1c(=O)c2ccccc2n(Cc2cccc(C)c2)c1=O ?
Sfp PPTase inh: 8.3%; FBPA coupling cs: 1.6

Results for O=C(CSc1nnnn1C1CCCCC1)NCCc1ccccc1 ?
Sfp PPTase inh: 5.8%; FBPA coupling cs: 4.1; RGS12 GoLoco inh: 0.4%; JMJD2E inh: -4.8%; ALDH1A1 block: 10µM*; NPSR antag: -4.9%[46.1 µM]

What do the screens show for `CC(C)c1ccccc1NC(=O)CNC(C)c1ccc(F)cc1` (stereo not given)?
Sfp PPTase inh: 10.3%; FBPA coupling cs: 0.4; RGS12 GoLoco inh: 6.3%; JMJD2E inh: 3.3%; ALDH1A1 block: 10.7%; NPSR antag: -20.1%

How did CCOC(=O)C1CCN(C(=O)Nc2ccc3nc(-c4ccco4)c(-c4ccco4)nc3c2)CC1 do in these assays?
Sfp PPTase inh: 14.1µM*; FBPA coupling cs: -44.6*; RGS12 GoLoco inh: 11.9%; JMJD2E inh: inconclusive; ALDH1A1 block: inconclusive; NPSR antag: -21.4%[46.1 µM]

Results for CCOc1ccc(C(=O)NCCC2=CCCCC2)cc1OCC ?
Sfp PPTase inh: -0.2%; FBPA coupling cs: 6.2; RGS12 GoLoco inh: 4.5%; JMJD2E inh: -27.0%; ALDH1A1 block: 25.1µM*; NPSR antag: -6.7%

Compound activity from PubChem.
